Where “and” joins values, the source holds several entries; their conditions need not be identical. Equal entries are not always repeated. Results filed as inconclusive are left out. Some compounds were tested as several samples or in several runs, with calls that do not always agree. Calls of active or inactive are those of the source. Unless noted, the call rests on the fitted dose curve; in most records, active means well fitted curve in the direction sought with a large enough effect in the repeat runs; inconclusive means weak or mixed curves; inactive means no such curve, though single readings can be large; an effect the other way counts as inactive or inconclusive.
Assays:
[1] = qHTS assay to identify small molecule agonists of H2AX (AID 1224845; active means well fitted activation curve with a large enough effect in the signal ratio in the repeat runs, not every such curve was filed as active; the % refers to the signal ratio; further: potency means the concentration at half of the fitted maximal effect)
Method in brief: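 Wild-type CHO-K1 cells plated overnight, then exposed 3 hr at 37C to compounds at 15 concentrations (0.76% DMSO). Lysed, then HTRF anti-pH2AX(S139)-cryptate/anti-H2AX-d2 detection after 24 hr at room temperature; emissions 665 and 620 nm.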

[2] = qHTS assay to identify small molecule agonists of H2AX - cell viability counter screen (AID 1224847; calls by dose curve; further: nearly all actives have a fitted effect of over 30% in size; further: potency means the concentration at half of the fitted maximal effect)
Method in brief: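 Compounds tested at 15 concentrations were incubated 3 hr at 37C with wild-type CHO-K1 cells; cellular ATP-based luminescence (CellTiter-Glo) indicated viability.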

[3] = qHTS assay to identify small molecule antagonists of the estrogen related receptor (ERR) signaling pathway from Tox21 library (AID 1224848); further: nearly all actives have a fitted effect of over 50% in size; further: potency means the concentration at half of the fitted maximal effect
Method in brief: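 First, 2,000 ERR cells per well were plated and held 6 h at 37 C/5% CO2. Next, compounds in DMSO were pinned in and left 18 h at 37 C. Finally, ONE-Glo was added and luminescence read after 30 min at room temperature.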

[4] = qHTS assay to identify small molecule agonists of the estrogen related receptor (ERR) signaling pathway from Tox21 library (AID 1224849; calls by dose curve; further: nearly all actives have a fitted effect of over 15% in size); details: ERR reporter cell line, ONE-Glo luciferase, 18 h
Method in brief: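 Quantitative HTS in agonist format: NTP ERR cell line, compounds transferred in DMSO after 6 h plating, 18 h incubation at 37 C, ONE-Glo luminescence endpoint.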

[5] = qHTS RealTime-Glo MT Cell Viability Assay in HepG2 cells - 40 hour (AID 1224870); further: nearly all actives have a fitted effect of over 50% in size
Method in brief: (§1)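 HepG2 cells mixed with RealTime-Glo MT reagents (NanoLuc plus cell-permeant prosubstrate) were seeded at 600 cells/well, incubated 5 h at 37 C/5% CO2, then pinned with compounds in DMSO; nonlytic luminescence tracked viability during 40 h treatment.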

[6] = A CellTox Green Cytotoxicity Assay to monitor cytotoxicity in HEK293 cells - 40 hour (AID 1224871); further: nearly all actives have a fitted effect of over 45% in size; further: potency means the concentration at half of the fitted maximal effect
Method in brief: (§2)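 Dead-cell fluorescence measured kinetically: asymmetric cyanine dye, HEK293, 600 cells/well, 5 h settle, 23 nL cpd/DMSO, 37 C, reads 0–40 h every 8 h.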

[7] = qHTS RealTime-Glo MT Cell Viability Assay in HEK293 cells - 16 hour (AID 1224872); further: nearly all actives have a fitted effect of over 50% in size; further: potency means the concentration at half of the fitted maximal effect
Method in brief: (§3)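 Homogeneous bioluminescent viability format in HEK293 cells (600 cells/well). Following 5 h at 37 C/5% CO2, 23 nL compound was pintooled; the signal was measured repeatedly during 40 h incubation.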

[8] = qHTS RealTime-Glo MT Cell Viability Assay in HepG2 cells - 8 hour (AID 1224873); further: nearly all actives have a fitted effect of over 55% in size
Method in brief: as §1

[9] = A CellTox Green Cytotoxicity Assay to monitor cytotoxicity in HEK293 cells - 24 hour (AID 1224875); further: nearly all actives have a fitted effect of over 45% in size
Method in brief: as §2

[10] = A CellTox Green Cytotoxicity Assay to monitor cytotoxicity in HepG2 cells - 16 hour (AID 1224876); further: nearly all actives have a fitted effect of over 45% in size; further: potency means the concentration at half of the fitted maximal effect
Method in brief: (§4)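 First, HepG2 cells (600/well) mixed with reagent were plated; second, after 5 h at 37 C they received compounds via pintool; third, fluorescence was measured at 0 h through 40 h at 8 h intervals.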

[11] = qHTS RealTime-Glo MT Cell Viability Assay in HepG2 cells - 32 hour (AID 1224877); further: nearly all actives have a fitted effect of over 55% in size
Method in brief: (§5)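 Cell number in HepG2 cultures estimated from NanoLuc luminescence generated by metabolic reduction of a prosubstrate by living cells. The homogeneous, nonlytic format allowed repeated reads at 0, 8, 16, 24, 32 and 40 h of compound exposure.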

[12] = A CellTox Green Cytotoxicity Assay to monitor cytotoxicity in HepG2 cells - 24 hour (AID 1224878); further: nearly all actives have a fitted effect of over 45% in size; further: potency means the concentration at half of the fitted maximal effect
Method in brief: as §4

[13] = A CellTox Green Cytotoxicity Assay to monitor cytotoxicity in HepG2 cells - 40 hour (AID 1224879); further: nearly all actives have a fitted effect of over 40% in size; further: potency means the concentration at half of the fitted maximal effect
Method in brief: as §4

[14] = qHTS RealTime-Glo MT Cell Viability Assay in HEK293 cells - 0 hour (AID 1224880)
Method in brief: (§6)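 600 HEK293 cells per well, dispensed already mixed with RealTime-Glo MT reagents. Compound dosing came 5 h later. The same wells were read for luminescence at 0, 8, 16, 24, 32 and 40 h of exposure at 37 C.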

[15] = A CellTox Green Cytotoxicity Assay to monitor cytotoxicity in HEK293 cells - 32 hour (AID 1224881); further: nearly all actives have a fitted effect of over 40% in size; further: potency means the concentration at half of the fitted maximal effect
Method in brief: as §2

[16] = qHTS RealTime-Glo MT Cell Viability Assay in HepG2 cells - 24 hour (AID 1224867); further: nearly all actives have a fitted effect of over 50% in size
Method in brief: as §5

[17] = qHTS RealTime-Glo MT Cell Viability Assay in HEK293 cells - 32 hour (AID 1224868); further: nearly all actives have a fitted effect of over 50% in size; further: potency means the concentration at half of the fitted maximal effect
Method in brief: as §3

[18] = A CellTox Green Cytotoxicity Assay to monitor cytotoxicity in HEK293 cells - 0 hour (AID 1224869); further: nearly all actives have a fitted effect of over 50% in size
Method in brief: as §2

[19] = qHTS RealTime-Glo MT Cell Viability Assay in HEK293 cells - 40 hour (AID 1224874); details: RealTime-Glo luminescence; max response: stronger effect = lower value; further: nearly all actives have a fitted effect of over 50% in size; further: potency means the concentration at half of the fitted maximal effect
Method in brief: as §6

[20] = qHTS assay to identify small molecule agonists of the hypoxia (HIF-1) signaling pathway (AID 1224846; active means well fitted activation curve with a large enough effect in the signal ratio in the repeat runs, not every such curve was filed as active; the % refers to the signal ratio)
Method in brief: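 Agonist mode reporter screen. ME-180 cells stably expressing bla under HRE control received test compounds in DMSO for 17 hrs (37C, 5% CO2), and beta-lactamase activity was then detected with the CCF4-AM FRET substrate.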
On the % scale 0 is the no-effect control and ±100 the full control effect.

O=C(NCNC(=O)NC1C(=O)NC(=O)N1CO)NC1C(=O)NC(=O)N1CO (centres undefined)
inactive: Potency [1] | Potency [2] | Potency [3] | activity change, positive = activation ([4]; at 92.4 µM (top of the series)) 3.53% | Potency [5] | Potency [6] | Potency [7] | Potency [8] | Potency [9] | Potency [10] | Potency [11] | Potency [12] | Potency [13] | outcome [14] | Potency [15]

CC(Cl)C(=O)O (centres undefined)
inactive: Potency [1] | Potency [2] | Potency [16] | Potency [17] | Potency [18] | Potency [5] | Potency [6] | Potency [7] | Potency [8] | max response [19] 19.1% | Potency [10] | Potency [11] | Potency [12] | Potency [13] | outcome [14] | Potency [15]

CCC(C)(C)c1ccc(O)c(C(C)(C)CC)c1
inactive: activity change, positive = activation ([4]; at 92.4 µM (top of the series)) -59% and -10.3% | Potency [18] | Potency [5] | max response [19] -21.8% | Potency [11] | outcome [14]
60.4 µM (active) and inactive: Potency [3]
active: Potency [1] 56 µM and 35.7 µM | Potency [2] 88.8 µM and 40.1 µM | Potency [6] 43.2 µM and 15.5 µM | Potency [7] 43.2 µM | Potency [19] 43.2 µM | Potency [10] 24.3 µM | Potency [12] 34.3 µM | Potency [13] 38.5 µM | Potency [15] 48.5 µM and 13.8 µM

CCOP(=S)(S)OCC
inactive: Potency [1] | Potency [2] | Potency [3] | activity change, positive = activation ([4]; at 92.4 µM (top of the series)) -3.44% | Potency [17] | Potency [5] | Potency [6] | Potency [7] | Potency [8] | Potency [9] | Potency [10] | Potency [11] | Potency [12] | Potency [13] | outcome [14] | Potency [15]

CC(C)(C)NCC(O)c1cc(Cl)c(N)c(C(F)(F)F)c1 (centres undefined)
inactive: Potency [1] | Potency [2] | Potency [3] | activity change, positive = activation ([4]; at 42.5 µM (top of the series)) -0.267% | Potency [16] | Potency [18] | Potency [5] | Potency [6] | Potency [7] | Potency [8] | max response [19] 3.67% | Potency [10] | Potency [11] | Potency [12] | Potency [13] | outcome [14] | Potency [15]

CCCCC1C(=O)NC(=O)N(C2CCCCC2)C1=O (centres undefined)
inactive: Potency [1] | Potency [2] | Potency [16] | Potency [17] | Potency [18] | Potency [5] | Potency [6] | Potency [7] | max response [19] -0.655% | Potency [10] | Potency [11] | Potency [12] | Potency [13] | outcome [14] | Potency [15]

C[Si](Cn1cncn1)(c1ccc(F)cc1)c1ccc(F)cc1
active: Potency [2] 104 µM | Potency [3] 28.2 µM and 30.6 µM | Potency [17] 25.4 µM and 21.9 µM | Potency [6] 54.9 µM | Potency [7] 40.2 µM and 21.9 µM | Potency [19] 25.4 µM and 21.9 µM | Potency [12] 50.6 µM | Potency [13] 50.6 µM and 49 µM
inactive: Potency [1] | activity change, positive = activation ([4]; at 92.4 µM (top of the series)) -66.3% and -52.8% | Potency [16] | Potency [18] | Potency [5] | Potency [9] | Potency [11] | outcome [14]
50.6 µM (active) and inactive: Potency [10]
inactive and 54.9 µM (active): Potency [15]

Clc1ccccc1
inactive: Potency [1] | Potency [2] | activity change, positive = activation ([4]; at 92.4 µM (top of the series)) 5.28% | Potency [16] | Potency [18] | Potency [5] | Potency [6] | Potency [7] | Potency [8] | max response [19] -1.5% | Potency [9] | Potency [10] | Potency [11] | Potency [12] | Potency [13] | outcome [14] | Potency [15]

O=C(O)C(O)C(O)C(=O)O (centres undefined)
inactive: Potency [1] | Potency [2] | Potency [16] | Potency [17] | Potency [18] | Potency [5] | Potency [6] | Potency [7] | Potency [8] | Potency [10] | Potency [11] | Potency [12] | Potency [13] | outcome [14] | Potency [15]

COC1=CC(=O)O[C@@H](/C=C/c2ccc3c(c2)OCO3)C1
inactive: Potency [1] | activity change, positive = activation ([4]; at 92.4 µM (top of the series)) -47.8% | Potency [16] | Potency [17] | Potency [18] | Potency [5] | Potency [6] | Potency [7] | Potency [8] | Potency [9] | Potency [10] | Potency [11] | Potency [13] | outcome [14] | Potency [15]
active: Potency [3] 20.8 µM

NCCc1cc(O)c(O)cc1O
inactive: outcome [20] | Potency [2] | Potency [17] | Potency [18] | Potency [5] | Potency [6] | Potency [7] | Potency [8] | max response [19] -1.21% | Potency [10] | Potency [11] | Potency [12] | Potency [13] | outcome [14] | Potency [15]

CC(Cc1ccccc1)NCc1ccccc1Cl (centres undefined)
inactive: Potency [1] | Potency [16] | Potency [18] | Potency [5] | Potency [7] | max response [19] -14.1% | Potency [10] | Potency [11] | Potency [12] | Potency [13] | outcome [14]

CC(O)CN1CCN(CC(=O)[O-])CCN(CC(=O)[O-])CCN(CC(=O)[O-])CC1.[Gd+3] (centres undefined)
inactive: Potency [1] | Potency [16] | Potency [18] | Potency [5] | Potency [6] | Potency [7] | Potency [8] | Potency [10] | Potency [11] | Potency [12] | Potency [13] | outcome [14]

From PubChem BioAssay (Tox21)
